According to PubChem BioAssay AID889 (National Center for Advancing Translational Sciences (NCATS), 2007):
The campaign covered roughly 75,000 compounds. About 15 (0.02%) were called active. About 3% were inconclusive and are not listed. Shown is part of a subset that was picked to be rich in actives. Unmarked numbers belong to inactive results. Calls come from the whole dose curve; as a rule, active = well fitted inhibition curve with a large enough effect in the main read-out, with a control signal flat (not every such curve was filed as active); inconclusive = small, poorly fitted or top-dose-only effect, or a change in a side signal; inactive = flat fitted curve, though single readings scatter. Square brackets hold non-standard residues; d marks the D form. Side chains are listed from the residue outwards. Peptide text beside a SMILES is read from it. * marks the point of attachment. X1 = CCC(C)C(N)C1=NC(C(=O)*)CS1; Orn = NCCC[CH](N)C(=O)O
Potency is the fitted concentration of half-maximal effect.
Throughout, for activity change, negative = inhibition: % of control where 0% means no effect.

These molecules were tested against Caspase-7 (Homo sapiens) (UniProt P55210) (assay: qHTS Assay for Allosteric/Competitive Inhibitors of Caspase-7). Conditions: recombinant caspase-7, Ac-DEVD-AFC fluorescence rate; series mostly up to 57.5 µM; activity change, negative = inhibition: at the top concentration.
Sequence of Caspase-7 (Homo sapiens) (P55210 24-198 limits assumed): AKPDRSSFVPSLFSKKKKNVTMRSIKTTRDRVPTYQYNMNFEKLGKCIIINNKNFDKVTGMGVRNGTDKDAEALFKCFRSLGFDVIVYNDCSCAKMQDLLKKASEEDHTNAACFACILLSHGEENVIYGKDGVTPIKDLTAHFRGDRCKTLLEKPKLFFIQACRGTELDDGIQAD
Sequence of Caspase-7 (Homo sapiens) (P55210 207-303 limits assumed): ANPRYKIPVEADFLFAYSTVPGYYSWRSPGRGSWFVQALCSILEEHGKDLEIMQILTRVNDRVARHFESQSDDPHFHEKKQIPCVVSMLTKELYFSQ
Text: NIH Molecular Libraries Screening Centers Network [MLSCN]
NIH Chemical Genomics Center [NCGC]
PI Name: Dr. James Wells,
Dr. Enrique Perez-Paya, Dr.Janice Williams, Dr. Dennis Wolan, a person
The caspases (Cysteine Aspartyl Protease) comprise a related family of 14 dimeric proteases that are critical mediators of apoptosis (programmed cell death) and inflammation. The caspases represent an important class of drug targets for stroke, ischemia, cancer and inflammatory diseases. […] One goal of this project was to identify compounds that act as allosteric inhibitors via stabilizing the procaspase form of the enzyme. Previous work in Well's laboratory has shown that such allosteric inhibitors can be identified and these act by binding at the dimer interface of enzyme (Hardy, Lam et al., 2004).
The biochemical assay was configured using purified caspase 7 at a high enzyme concentration to promote formation of the homodimers and thus facilitate the identification of allosteric inhibitors. The overall goal was to identify reversible inhibitors with better drug-like properties than the currently available set of aspartyl-containing peptidomimetics that covalently bind the active site. Caspase 7 was assayed using the profluorescent substrate Ac-DEVD-AFC. After initiation of the assay with substrate the plates were rapidly read using an automated robotic system (Kalypsys, Inc.) to maintain consistent timing. A kinetic mode of detection was used where the initial rate was collected (estimated final product formation was ~10%). Compounds were screened as a concentration-titration series that ranged from 57 uM to 0.7 nM. Below is the protocol used for caspase 7.
NCGC Assay Protocol Summary:
Caspase 7 was prepared in buffer (50 mM HEPES pH 7.5, 50 mM KCl, 200 mM NaCl, 10 mM DTT, 0.1% CHAPS) at a concentration of 66.6 nM and 3 uL was dispensed to all wells using black solid Kalypsys 1536-well plates. 20 nL of DMSO containing compounds was added using a pin-tool (Kalypsys Inc.) to columns 5-48. Then 20 nL of DMSO solution from a control plate was added to columns 1-4. Controls were: Column 1, 16 point titration with each concentration in duplicate (1:1 dilutions in DMSO; final starting concentration was 57 uM) of the caspase 7 inhibitor Ac-DEVD-CHO (Alexis Biochemicals); Column 2, a 16 point titration with each concentration in duplicate of the free AFC fluorophore prepared in DMSO (Alexis Biochemicals), final starting was 40 uM; Column 3 neutral (DMSO only) control; Column 4: DMSO alone, to serve as a negative control (no substrate was added). Then 1 uL of 20 uM the substrate Ac-DEVD-AFC (Alexis Biochemicals) prepared in the same buffer was dispensed to all wells except columns 2 and 4 and the plates were immediately transferred (< 1 min) to the Viewlux. The plates were then exposed using 405 nm excitation/520 nm emission filters for 4 sec and read at 20 sec intervals for 3 min. Final enzyme concentration was 50 nM and the final substrate concentration was 5 uM.
Concentration-response curves were fitted to the data calculated from slope of the linear regression of fluorescent intensity versus time (the rate). The concentration-effect curves were then classified based on curve quality (r2), response magnitude and degree of measured activity. […] Inconclusive compounds had appreciable concentration-dependent effects on both the measured rate and the interpolated basal fluorescence intensity at the start of the reaction but where the basal fluorescent intensity was marginal (e.g. < 10-fold). Inconclusive compounds also encompass highly fluorescent compounds (>100-fold increases in fluorescent intensities values relative to controls) where artificial concentration-dependent decreases in the rate occurred at high compound concentrations due to fluorescent interferences.
Keywords: Caspase 7, proteases, profluorescent, MLSMR, MLSCN, NIH Roadmap, qHTS, NCGC
For `FC(F)(F)c1ccc(CN2C[C@@H]3C(c4ccccc4)C4(c5ccccc5)CC3(C4)[C@H]2c2ccccc2)cc1` (stereo not given in full), the “activity change, negative = inhibition” value was -0.934%.
`Cn1c(=O)cc(SCC(=O)N2CCN(C(=O)c3ccco3)CC2)c2ccccc21` was tested, and the “activity change, negative = inhibition” value was 0.0908%.
`CC[C@@H]1Cc2cc(O)ccc2C2=C1c1ccc(O)cc1C[C@H]2CC` was tested, and the “activity change, negative = inhibition” value was -8.12%.
`c1ccc2cc3[nH]c(CN4CCCCC4)nc3cc2c1` was tested, and the “activity change, negative = inhibition” value was 0.392%.
For `COc1cc(=O)[nH]c(=O)n1C(=O)Cc1ccccc1`, the “activity change, negative = inhibition” value was -0.165%.
With `CCOC(=O)Cn1c(=O)oc2cc(S(=O)(=O)N(C)Cc3ccco3)ccc21` the “activity change, negative = inhibition” value was -0.862%.
With `COc1ccc(S(=O)(=O)N(C)CC(=O)Nc2ccc3c(c2)OCCO3)cc1OC` the “activity change, negative = inhibition” value was -0.767%.
In the case of `O=C(Nc1cccc(-c2nnc(-c3ccccc3)o2)c1)C1CCCO1` (stereo not given), the “activity change, negative = inhibition” value is reported as -0.105%.
With `COC1C[C@@H](O[C@@H]2C(C)C(=O)OC(C)C(C)C(O)C(C)C(=O)[C@@]3(CO3)CC(C)C(OC3OC(C)CC(N(C)C)C3O)C2C)OC(C)[C@@H]1O` (stereo not given in full) the “activity change, negative = inhibition” value was 2.56%.
In the case of `Nc1ncnc2c1ncn2C1CC(O)C(CO)O1` (stereo not given), the activity change, negative = inhibition is reported as “inactive”.
In the case of `CCC(C)C(N)C1=NC(C(=O)NC(CC(C)C)C(=O)NC(CCC(=O)O)C(=O)NC(C(=O)NCCCCC2NC(=O)C(CC(N)=O)NC(=O)C(CC(=O)O)NC(=O)C(Cc3cnc[nH]3)NC(=O)C(Cc3ccccc3)NC(=O)C(C(C)CC)NC(=O)C(CCCN)NC2=O)C(C)CC)CS1` (stereo not drawn) (cyclo(DNK([Ile-Glu-Leu-X1])[Orn]IFH); configuration not given here), the “activity change, negative = inhibition” value is reported as -1.11%.
`O=C(NCc1ccccn1)c1ccc2nc(-c3ccco3)c(-c3ccco3)nc2c1` was tested, and the Potency was 25.1 µM (active).
For `CCC(CC)C(=O)Nc1cc(C(=O)OC)cc(C(=O)OC)c1`, the “activity change, negative = inhibition” value was 0.195%.
`C=C1C(=O)C23C(O)C1CCC2[C@]12COC3(O)C(O)C1C(C)(C)CC[C@H]2O` (stereo not given in full) was tested, and the “activity change, negative = inhibition” value was -5.51%.
`CC1CC[C@@]23CCC4(C)[C@@]5(C)CCC6C(C)(C)C(O)CC[C@@]6(C)C5C=C[C@@]4(OC2=O)C3C1C` (stereo not given in full) was tested, and the “activity change, negative = inhibition” value was 2.11%.
In the case of `O=C(O)c1ccc(Cl)c(S(=O)(=O)Nc2ccccc2Cl)c1`, the “activity change, negative = inhibition” value is reported as -0.369%.
`CCOc1cc(S(=O)(=O)NC2CC(C)(C)NC(C)(C)C2)ccc1F` was tested, and the “activity change, negative = inhibition” value was -0.319%.
With `C=CC(=O)c1ccc2ccccc2c1` the “activity change, negative = inhibition” value was -1.45%.
For `CC1(C)C=CC(=O)[C@]2(C)C1CC(=O)[C@]1(C)C2CC[C@@]2(C)C(c3ccoc3)OC(=O)C3OC321` (stereo not given in full), the “activity change, negative = inhibition” value was -0.171%.
In the case of `Cc1ccc(CNC(=O)C2CCCN(S(C)(=O)=O)C2)cc1` (stereo not given), the “activity change, negative = inhibition” value is reported as -4.02%.
For `COC(=O)[C@@H]1C[C@@]2(O)[C@H](O)[C@H](O)[C@H](O)C[C@H]2N1Cc1ccc(C(C)(C)C)cc1`, the “activity change, negative = inhibition” value was -0.0221%.
For `COc1ccc(N2C(=O)C3CCCN3C2c2cc(OC)c(OC)cc2OC)cc1` (stereo not given), the “activity change, negative = inhibition” value was -1.73%.
In the case of `C=C1C([C@@]2(C)C(OC(C)=O)CC(=O)O[C@@](C)(COC(C)=O)C2CC(=O)OC)C(OC=O)C(OC(=O)C(O)C(C)CC)[C@]2(C)C(c3ccoc3)CC(=O)C12O` (stereo not given in full), the “activity change, negative = inhibition” value is reported as 0.439%.
With `COc1ccc(S(=O)(=O)Nc2c(C)n(C)n(-c3ccccc3)c2=O)cc1` the “activity change, negative = inhibition” value was 0.471%.
`Cc1cccn2c(=O)c3cc(C(=O)NCc4ccccn4)n(C)c3nc12` was tested, and the “activity change, negative = inhibition” value was 0.28%.
For `Cc1csc(-c2nc3ccccc3n2C)n1`, the “activity change, negative = inhibition” value was 0.971%.
For `CC1(C)OC2CC3C4CCC5=CC(=O)CCC5(C)C4(F)C(O)CC3(C)[C@]2(C(=O)CCl)O1` (stereo not given in full), the “activity change, negative = inhibition” value was -0.0664%.
`CCCCCNC(=O)Cc1ccc(OC)cc1` was tested, and the “activity change, negative = inhibition” value was -1.53%.
For `COc1ccc(CCC(=O)c2c(O)cc(OC3OC(CO)C(O)C(O)C3O[C@@H]3OC(C)C(O)C(O)C3O)cc2O)cc1O` (stereo not given in full), the “activity change, negative = inhibition” value was 0.803%.
`C/C(=N\O)C1(C)N(O)C(C)(C)C(c2ccc(Br)cc2)=[N+]1[O-]` (stereo not given) was tested, and the “activity change, negative = inhibition” value was 0.703%.
In the case of `COc1ccc(OCc2cccc(C(=O)N3CCCC3)c2)cc1`, the “activity change, negative = inhibition” value is reported as -1.42%.
For `CCCCCCCCCc1ccc(OCCOCCOCCOCCOCCOCCOCCOCCOCCO)cc1`, the “activity change, negative = inhibition” value was -6.3%.
In the case of `COc1ccccc1C(=O)C(O)c1ccccc1OC` (stereo not given), the “activity change, negative = inhibition” value is reported as -0.715%.
In the case of `O=C(NCc1ccccn1)c1cc2ccccc2oc1=O`, the “activity change, negative = inhibition” value is reported as -0.481%.
For `CC(C)(C)c1ccc(NC(=O)NCc2ccco2)cc1`, the “activity change, negative = inhibition” value was -2.01%.
With `Cc1nn2c3cc(N4CCOCC4)ccc3nc2c2ccccc12` the “activity change, negative = inhibition” value was 0.94%.
With `CC1CCc2c(sc(NC(=O)c3ccc(Cn4cc(Br)cn4)o3)c2C(N)=O)C1` (stereo not given) the “activity change, negative = inhibition” value was -12.6%.
`Cc1cccc(-n2c(O)c(C=Nc3ccccc3N)c(=O)[nH]c2=O)c1` was tested, and the “activity change, negative = inhibition” value was -4.62%.
In the case of `CN(C)/C=N/c1cc(=O)n(C)c(=O)n1CC1CC1`, the “activity change, negative = inhibition” value is reported as -0.251%.
For `Clc1ccc(C=NC23CN4CN(CN(C4)C2)C3)cc1`, the “activity change, negative = inhibition” value was 0.219%.
For `COc1ccc(S(=O)(=O)N2CCCC2)c(C)c1C`, the “activity change, negative = inhibition” value was -0.0387%.
With `Cc1cccc(-c2cc(=O)c3cc(C)ccc3o2)c1` the “activity change, negative = inhibition” value was -5.03%.
`Cn1c(Cc2csc(N)n2)nnc1SC/C=C/c1ccccc1` was tested, and the “activity change, negative = inhibition” value was -17.5%.
`O=C1OC(C(O)CO)C(O)=C1O` (stereo not given) was tested, and the “activity change, negative = inhibition” value was 1.71%.
`C=C[C@](C)(O)CCC1C(=C)CCC2[C@@](C)(CO)CCC[C@@]12C` (stereo not given in full) was tested, and the “activity change, negative = inhibition” value was 1.43%.
In the case of `CC1(C)OC2CO[C@]3(COS(N)(=O)=O)OC(C)(C)OC3C2O1` (stereo not given in full), the “activity change, negative = inhibition” value is reported as -0.982%.
Molecule `CO[C@H]1COC(=O)CCC[C@@H](C)[C@H](OC)COC(=O)[C@@H](C)NC(=O)C/C=C\[C@@H]1C` has an activity change, negative = inhibition of 0.707% [at 11.5 µM].
`O=C1CCCC(O)=C1C=NCCc1ccccc1` was tested, and the “activity change, negative = inhibition” value was 1.03%.
For `O=C(c1cccs1)N1CCN(Cc2ccc3c(c2)OCO3)CC1`, the “activity change, negative = inhibition” value was 1.48%.
In the case of `Cc1c(S(=O)(=O)O)oc2c1C(=O)C(=O)c1c-2ccc2c1CCCC2(C)C`, the “activity change, negative = inhibition” value is reported as -0.0406%.
